Results reported in PubChem BioAssay (NCI).
Compounds without any hit were thinned out: in the full panel of roughly 83,000, 20% have a hit.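 Each cell line was grown in a 96-well plate and treated with one concentration of compound for 48 hours. Values below 10 were considered active.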 Values without a mark were called inactive. Activity calls are given as the source filed them.

Columns and labels:
Assay in all cases: NCI-60 one-dose screen, 48 h (100 = growth as untreated, 0 = no growth, -100 = all killed)
Details in all cases: 10 µM unless noted
SK-MEL-2 melanoma = system: SK-MEL-2 melanoma
EKVX NSCLC = system: EKVX NSCLC
SN12C renal = system: SN12C renal
UO-31 renal = system: UO-31 renal
TK-10 renal = system: TK-10 renal
ACHN renal = system: ACHN renal
CAKI-1 renal = system: CAKI-1 renal
A498 renal = system: A498 renal
MOLT-4 leukemia = system: MOLT-4 leukemia
CCRF-CEM leukemia = system: CCRF-CEM leukemia

Compound	growth (SK-MEL-2 melanoma)	growth (EKVX NSCLC)	growth (SN12C renal)	growth (UO-31 renal)	growth (TK-10 renal)	growth (ACHN renal)	growth (CAKI-1 renal)	growth (A498 renal)	growth (MOLT-4 leukemia)	growth (CCRF-CEM leukemia)
NS(=O)(=O)c1ccc(-n2ncc3c(SCc4ccccc4)ncnc32)cc1	99.8%	107%	98.8%	98.5%	89.4%	98%	26.3%	111%	50.3%	
Cc1[nH]cnc1/C=C1\SC(N2CCCCC2)=NC1=O	98%	108%	98.4%	83%	109%	106%	112%	83.4%	100%	99.3%
O=C(Nc1nc(-c2ccc(Cl)cc2)cs1)c1cc(-c2ccc(Br)cc2)nc2ccc(Cl)cc12	22.8%	77.3%	35.8%	34.7%	130%	63.6%	81.4%			39.2%
CC1CN(/N=C/c2ccc([N+](=O)[O-])o2)C(=N)O1 (centres undefined)	123%	104%	91%	73.9%	105%	92.9%	96.4%		107%	112%
N#Cc1c(-c2ccccc2)cc(-c2ccccc2)n(CCCCC(=O)O)c1=O	96.6%	89.4%	96.8%	86%	99.9%	100%	86.8%		107%	87.7%
CCCCc1ccc(C(N)=O)nc1	96%	100%	98.7%	88.7%	103%	98.8%	102%		101%	92%
C=C1CCC2C3(C)COC(c4ccccc4)OC3CCC2(C)C1C/C=C1/C(=O)OCC1OC(C)=O (centres undefined)	95.1%	104%	80.6%	81.6%	56.8%	92.4%	106%		77.1%	2.16% (active)
Nc1nc(Nc2ccccc2SSc2ccccc2Nc2nc(N)nc(-c3ccc(I)cc3)n2)nc(-c2ccc(I)cc2)n1	103%	52.2%	23.4%	-92.2% (active)	104%	19.2%	59.7%		71.7%	50.3%
O=C(CC(C(=O)c1ccccc1)N1CCN(Cc2ccccc2)CC1)c1ccccc1 (centres undefined)	104%	120%	99.3%	80%	96.6%	41.8%	73.5%		49.5%	8.48% (active)
N#Cc1c(-c2ccccc2)cc(-c2ccccc2)n(CCCC(=O)O)c1=O	97.8%	94%	96.2%	85.8%	124%	97.8%	97.1%		97.3%	104%
O=C(O)c1ccc2cccnc2c1O	4.77% (active)	18.8%	7.06% (active)	-5.79% (active)	13.2%	7.69% (active)	4.24% (active)	13.6%	11.2%	10.3%
CCN1CCN(c2nc(NNC(=O)Cc3ccccc3)nc(N3CCN(C(c4ccccc4)c4ccccc4)CC3)n2)CC1	37.6%	75.7%	77.9%	61.7%	89.1%	86.4%	39.5%		38.5%	42.6%
CCOC(=O)C1=CCC(n2cc(C)c(=O)[nH]c2=O)O1 (centres undefined)	105%	104%	101%	96.9%	118%	103%	85.8%		94.7%	98.8%
O=C1NC(=O)/C(=C/c2ccc(Cl)cc2Cl)N1	103%	77.4%	107%	80.7%	110%	109%	102%		94.5%	92.3%
Cc1cc(C)c(C(=O)c2cccs2)c(C)c1	100%	117%	94%	67.8%	96.2%	108%	95.2%		104%	97.9%
COc1cccc(/C=N\NC(=O)c2ccncc2)c1O	43.8%	78.8%	62.8%	29%	41.1%	31.2%	13.2%		13.9%	11%
N/C(=N\C(N)=N\c1nc2ccccc2s1)c1ccnc(Cl)c1	29%	51.3%	57.6%	56.5%	75.7%	47.8%	21.6%		33.6%	19.2%
c1ccc(-c2nc(Nc3nccnn3)c3ccccc3n2)cc1	112%	88.4%	96.7%	89.8%	155%	103%	84.9%		100%	93.2%
COc1ccc2c(c1)C(=Nc1cc(OC)c(OC)c(OC)c1)C(=O)N2	76.8%	97%	97.3%	46.9%	136%	88.5%	122%		104%	81.1%
CC[C@@H](c1ccc(O)c(O)c1)[C@@H](CC)c1ccc(O)c(O)c1	93.6%	117%	99.8%	-1.68% (active)	97%	9.03% (active)	6.55% (active)		59.9%	7.86% (active)
COC(=O)Nc1ccc2ccc3c(NC(=O)OC)ccc4ccc1c2c43 (tested in a mixture with another compound)	52.8%	68.1%	68.4%	42.1%	85.9%	59%	50.7%		35%	54.4%
COc1ccc(-c2cnc(SCC(=O)Nc3ccc(-c4nc5ccccc5s4)cc3)n2-c2ccc(OC)cc2)cc1	102%	108%	104%	91.7%	108%		103%	108%		94.2%
O=C(c1ccccc1)c1ccc(Oc2ccc([N+](=O)[O-])cc2[N+](=O)[O-])cc1	34.9%	99.6%	71.6%	48.7%	83.4%	50.4%	27.3%		78.3%	27.4%
O=C(/C=C(\Nc1ccccc1)c1ccccc1)c1cn(-c2ccc([N+](=O)[O-])cc2)nn1	5.29% (active)	100%	104%	69%	118%		108%	96.2%	64.3%	71.4%
O=C(N/N=C/c1cccc(O)c1)c1ccc(C(F)(F)F)nc1Nc1cccc(C(F)(F)F)c1	12.9%	5.06% (active)	7.08% (active)	-9.68% (active)	15.6%	-6.85% (active)	-22% (active)		-20.5% (active)	-38.3% (active)
Clc1ccc(C2c3ccccc3-c3nccn32)c(Cl)c1 (centres undefined)	80.7%	60%	85.4%	80.1%	81.3%	89.7%	-12% (active)		65.6%	
CCCn1c(N)c(C(=O)CNc2ccc(I)cc2)c(=O)[nH]c1=O	-7.88% (active)	77.9%	44.6%	30.1%	59%		58.3%	49.2%	29.2%	55.9%
OC(c1cc(-c2cccc(Cl)c2)nc2ccccc12)C1CCCCN1 (centres undefined)	-92% (active)	47.3%	-5.08% (active)	-44.8% (active)	-63.2% (active)		-36.5% (active)	56.3%	-30.6% (active)	-8.29% (active)
CC1c2ccccc2-c2ccccc2N1C (centres undefined)	101%	124%	89.6%	70.7%	94.3%	103%	95.7%		103%	101%
COc1ccc2c3c(ccc2c1)C(=O)/C(=C\O)CC3	99.8%	78.5%	100%	96.6%	93.4%	102%	105%		88.4%	72.4%
